Measurements published in publication PMC4552634, “A New Set of Chemical Starting Points with Plasmodium falciparum Transmission-Blocking Potential for Antimalarial Drug Discovery” (PLoS ONE, 2015).
In all, about 13,000 compounds went through this assay and about 3,200 (25%) showed an effect of 50% or more. The list shows a part of the results.

system: P. falciparum stage V gametocytes; set-up: BacTiter-Glo ATP luminescence viability of purified stage V gametocytes in 384-well plates, per cent inhibition versus DMSO; settings: 48 h, 5 µM; inhibitor

Which “% Inhibition” value does the source give for `CCOc1cc2c(cc1S(=O)(=O)c1ccc(COc3ccc(C(F)(F)F)cc3)cc1)CCN(C)CC2` [TCMDC-134264] here?
Its value is 39.44%.

Which “% Inhibition” value does the source give for `O=C(COc1ccc(Cl)c(Cl)c1)NCCCCCN1CCCN(C(=O)Nc2cc(Cl)cc(Cl)c2)CC1` [TCMDC-136293] here?
The value was 78.53%.

Which “% Inhibition” value does the source give for `Cc1cccc2nc(-c3ccc(-c4cccc(NC(=O)C(C)CN5CCN(C)CC5)c4)s3)[nH]c12` (stereo not drawn) [TCMDC-137155] here?
The value was -49.23%.

With `CCCn1c(=N)c(C(=O)NCCc2ccccc2)cc2c(=O)n3cccc(C)c3nc21` [TCMDC-125084] as the compound, how does the “% Inhibition” value read?
The value was 4.719%.

For `COc1ccc(C(=O)Nc2ccc(-c3ccc([N+](=O)[O-])cc3)cc2)cc1CCCN(C)C` [TCMDC-132090], which “% Inhibition” value is on record?
Its value is 0.6115%.

Which “% Inhibition” value does the source give for `O=C(NCCc1ccccc1)N(Cc1ccccc1-c1cccc(CNCc2ccc3c(c2)OCO3)c1)C1CCN(Cc2ccccc2)CC1` [TCMDC-140614] here?
The value was 15.63%.

With `CC1CCCCC1N(C)C1CCN(CCCNC(=O)C=Cc2cccc(C(F)(F)F)c2)CC1` (stereo not drawn) [TCMDC-124443] as the compound, how does the “% Inhibition” value read?
The value was 53.92%.

How did the “% Inhibition” value turn out when `COc1ccc(-c2cccc(NC(=O)c3cccc(F)c3)c2)cc1CN1CCCN(C)CC1` [TCMDC-132619] was run?
Its value is 89.96%.

Which “% Inhibition” value does the source give for `CN1CCC(NC(=O)c2cccc(Nc3cc(Nc4cccc(Br)c4)ncn3)c2)CC1` [TCMDC-124773] here?
Its value is -81.1%.

For `CC(=O)Nc1ncc(C(=O)Nc2cccc(-c3ccc(-c4nc5cc(C(F)(F)F)ccc5[nH]4)s3)c2)s1` [TCMDC-136915], which “% Inhibition” value is on record?
The value was 15.71%.

How did the “% Inhibition” value turn out when `CC1(C)N=C(N)N=C(N)N1OCCSc1ccccc1` [TCMDC-131670] was run?
Its value is -8.546%.

`CO/C(=C\C=C\c1cc2cc(Cl)c(Cl)cc2[nH]1)C(=O)NCCCN1CCC(c2ccccc2)CC1` [TCMDC-139272] was tested. Which “% Inhibition” value did it give?
The value was 8.329%.

Which “% Inhibition” value does the source give for `Cc1ccnc(NC(=O)c2cc(-c3cccc([N+](=O)[O-])c3)nc3onc(C)c23)c1` [TCMDC-124591] here?
Its value is 3.347%.

For `N#Cc1cccc(-c2cnc(N)c(-c3nc4ccc(S(N)(=O)=O)cc4[nH]3)c2)c1` [TCMDC-138816], which “% Inhibition” value is on record?
Its value is 7.84%.

How did the “% Inhibition” value turn out when `CC(C)OC(=O)c1ccc(NC(=O)N[C@@H](Cc2ccc(O)cc2)C(=O)NC2CC3CCC(C2)N3Cc2ccccc2)cc1` (stereo partly drawn) [TCMDC-136164] was run?
The value was 71.31%.

With `CN(C)CC(=O)Nc1ccc(Nc2nccc(NCC(O)c3ccccc3)n2)cc1` (stereo not drawn) [TCMDC-136466] as the compound, how does the “% Inhibition” value read?
The value was -80.24%.

For `CC(=O)Oc1c(Cl)c(C)nc(C)c1-c1ccc(Oc2ccc(Cl)cc2)cc1` [TCMDC-137381], which “% Inhibition” value is on record?
Its value is 75.31%.

How did the “% Inhibition” value turn out when `Cc1nc(N)nc(N)c1C#CC1CCCC1` [TCMDC-137728] was run?
Its value is 11.69%.

Which “% Inhibition” value does the source give for `NC(=O)c1cc2nc(Nc3ccc(F)cc3)nc(Nc3ccc(S(N)(=O)=O)cc3)c2[nH]1` [TCMDC-137043] here?
The value was -45.2%.

For `Cc1ccc(NC(=O)c2ccc(Cl)cc2)cc1-c1ccc(C(=O)Nc2ccncc2)cc1` [TCMDC-133698], which “% Inhibition” value is on record?
Its value is -1.939%.

Which “% Inhibition” value does the source give for `CC(NC(=O)c1cc(-c2ccccc2)nc2c1cnn2C(C)C)C1CC1` (stereo not drawn) [TCMDC-125054] here?
The value was 5.318%.
